# PubChem BioAssay AID720700 (The Scripps Research Institute Molecular Screening Center, 2013)
# In all, about 370,000 compounds went through this assay and about 3,100 (0.84%) were called active. No stated cut-off is given here; in the data, active means inhibition above about 9.5%; inactive means the rest. This excerpt belongs to a sample that is enriched for actives.
# Target: 1-phosphatidylinositol 4,5-bisphosphate phosphodiesterase gamma-1 (Homo sapiens) (UniProt P19174)
# Assay: PLC-gamma1 enzyme inhibitors, primary screen, biochemical, fluorescence, purified enzyme (AID 720700)
# Details: purified PLC-gamma1, fluorogenic substrate, at 12.2 µM, hits give high values
# 1-phosphatidylinositol 4,5-bisphosphate phosphodiesterase gamma-1 (Homo sapiens), sequence (P19174 whole entry, looked up): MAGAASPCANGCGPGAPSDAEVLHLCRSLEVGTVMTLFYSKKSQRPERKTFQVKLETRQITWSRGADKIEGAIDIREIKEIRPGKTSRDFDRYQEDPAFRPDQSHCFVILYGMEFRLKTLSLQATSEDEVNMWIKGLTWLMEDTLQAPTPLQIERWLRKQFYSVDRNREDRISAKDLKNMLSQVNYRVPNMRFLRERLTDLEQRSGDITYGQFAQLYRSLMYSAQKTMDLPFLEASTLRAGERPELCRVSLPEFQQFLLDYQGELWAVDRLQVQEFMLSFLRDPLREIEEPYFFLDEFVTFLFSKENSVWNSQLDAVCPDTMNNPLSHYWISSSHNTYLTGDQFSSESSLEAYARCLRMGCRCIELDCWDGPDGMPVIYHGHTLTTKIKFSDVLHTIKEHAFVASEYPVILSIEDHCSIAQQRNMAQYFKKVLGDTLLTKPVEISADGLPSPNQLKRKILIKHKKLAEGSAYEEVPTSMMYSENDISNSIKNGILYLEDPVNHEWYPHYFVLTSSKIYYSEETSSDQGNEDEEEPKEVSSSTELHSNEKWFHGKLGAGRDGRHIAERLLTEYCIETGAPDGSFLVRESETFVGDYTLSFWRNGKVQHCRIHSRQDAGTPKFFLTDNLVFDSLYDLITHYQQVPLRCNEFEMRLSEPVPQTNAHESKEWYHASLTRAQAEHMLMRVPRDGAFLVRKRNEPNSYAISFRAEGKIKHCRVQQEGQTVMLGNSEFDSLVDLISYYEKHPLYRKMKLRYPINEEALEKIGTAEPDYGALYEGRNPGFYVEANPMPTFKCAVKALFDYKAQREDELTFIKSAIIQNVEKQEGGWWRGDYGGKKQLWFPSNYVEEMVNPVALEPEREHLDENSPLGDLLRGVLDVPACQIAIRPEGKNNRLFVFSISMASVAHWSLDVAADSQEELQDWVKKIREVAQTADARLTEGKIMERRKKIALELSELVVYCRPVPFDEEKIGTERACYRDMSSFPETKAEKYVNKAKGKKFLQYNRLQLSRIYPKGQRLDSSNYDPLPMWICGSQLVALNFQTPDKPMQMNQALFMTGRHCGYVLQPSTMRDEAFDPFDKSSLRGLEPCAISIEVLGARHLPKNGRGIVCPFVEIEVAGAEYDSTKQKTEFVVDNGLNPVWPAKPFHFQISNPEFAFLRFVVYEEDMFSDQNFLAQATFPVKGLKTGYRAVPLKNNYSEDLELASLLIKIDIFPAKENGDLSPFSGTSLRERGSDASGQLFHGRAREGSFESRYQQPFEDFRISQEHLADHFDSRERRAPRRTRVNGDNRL
row,SMILES,inhibition
1,COCCNC(=O)C(c1ccc(C)cc1)N(C(=O)CCC(=O)Nc1ccccn1)c1cccc(C)c1 (stereo not drawn),5.63% (inactive)
2,O=C(NCCC1=CCCCC1)C1CCN(S(=O)(=O)c2ccc(Cl)s2)CC1,-0.14% (inactive)
3,O=C(N1CCOCC1)N1CC[C@H]2[C@H](CCCN2Cc2ccc(F)cc2)C1,-1.67% (inactive)
4,CC(C)CCn1cnc2c1c(=O)n(CC(=O)NC(N)=O)c(=O)n2Cc1ccccc1,2.87% (inactive)
5,O=C(CSc1ncn[nH]1)N/N=C/c1ccc(F)cc1,9.55% (active)
6,COc1cccc(CNC(=O)C2CCCN(c3nc4ccccc4o3)C2)c1OC (stereo not drawn),0.94% (inactive)
7,O=C(NCC12CC3CC(C1)CC(CNC(=O)N1CCCC1)(C3)C2)N1CCCC1,-0.47% (inactive)
8,O=C(NCc1ccccc1)[C@H]1CCCN1C(=O)[C@H]1CCCN1C(=O)c1cc(F)cc(F)c1,0.04% (inactive)
9,CCCCNc1ccc(C(=O)Nc2cccc(C)n2)cc1[N+](=O)[O-],16.8% (active)
10,CC(=O)C1=C(O)C(=O)N(c2ccc(Br)cc2)C1c1ccc([N+](=O)[O-])cc1 (stereo not drawn),2.17% (inactive)
11,COC(=O)c1cccc(Cn2ccc3ccc(-c4ccc5ccn(C(=O)C6CCCCC6)c5c4)cc32)c1,-51.3% (inactive)
12,Cc1ccc(C(=O)C(=S)N2CCOCC2)cc1,0.9% (inactive)
13,CN(C)/C=C/c1c(C#N)c(=O)ncn1Cc1ccccc1,2.62% (inactive)
14,O=C(CN1CCN(c2ccc(O)cc2)CC1)Nc1ccc(-c2ccccc2)cc1,5.1% (inactive)
15,C=CCN1C(=O)[C@H](CC(=O)N2CCN(C(=O)OCC)CC2)[C@@]2(C(=O)OCC)CCCC=C12,0.46% (inactive)
16,CCOC(=O)Nc1ccc2c(c1)N(C(=O)CCCl)c1ccccc1[S@]2=O,-0.45% (inactive)
17,Cc1cccc(NC(=S)N(CCN(C)C)C(C)c2ccco2)c1 (stereo not drawn),-0.2% (inactive)
18,CN(CC(=O)NC1CCN(Cc2ccccc2)CC1)S(=O)(=O)c1ccc(Cl)s1,6.37% (inactive)
19,COC(=O)C1=CN(c2ccc(F)c(F)c2)C=C(C(=O)OC)C1c1ccc([N+](=O)[O-])cc1,1.3% (inactive)
20,CCOC(=O)N1CCN(C(=O)C[C@H]2C[C@@]3(C(=O)OC)C(=C[C@H](C(C)(C)C)O[C@@H]3C)N(Cc3ccc(Cl)cc3Cl)C2=O)CC1,-0.28% (inactive)
21,CCCOc1ccc(Oc2c(Cl)cnn(Cc3cccc4ccccc34)c2=O)cc1,-1.93% (inactive)
22,COC(=O)C1CN(CCc2ccccc2)CCS(=O)(=O)N1Cc1ccc(F)cc1 (stereo not drawn),0.52% (inactive)
23,COC(=O)c1ccccc1-n1cc(COC(=O)NCCc2ccccc2)nn1,-14.2% (inactive)
24,O=C(c1ccc2c(c1)OCO2)N1CCNc2ccccc2C1,9.9% (active)
25,Cc1ccc(NC(=S)N(Cc2ccco2)C(C)c2cccs2)cc1 (stereo not drawn),9.84% (active)
26,Cc1cc(NS(=O)(=O)c2ccc(NC(=O)CSc3nnc(-c4ccc(C(C)(C)C)cc4)n3Cc3ccco3)cc2)nc(C)n1,-1.67% (inactive)
27,Cc1sc2nc(SCC(=O)c3ccc(O)c(O)c3)n(Cc3ccco3)c(=O)c2c1C,4.7% (inactive)

row,SMILES,inhibition
1,O=C(NCc1ccco1)C1CCCN(S(=O)(=O)c2ccc(Cl)s2)C1 (stereo not drawn),2.2% (inactive)
2,COc1cc(/C=C/C(=O)n2cnc3ccccc32)cc(OC)c1OC,-0.84% (inactive)
3,CCCCCN1CCCCC(NC(=O)C(C)CCC)C1=O (stereo not drawn),0.76% (inactive)
4,CCCCNC(=O)C[C@H]1C(=O)N(Cc2ccc(OC)cc2)C2=CCCC[C@@]21C(=O)OCC,4.39% (inactive)
5,C=CCn1c(SCn2nnc3ccccc3c2=O)nnc1-c1ccc(Cl)cc1,11.2% (active)
6,O=C1N[C@H](Cc2c[nH]c3ccccc23)COC(=O)[C@H](Cc2ccc(F)cc2)C/C=C\C[C@H]1CC(=O)N(CCO)Cc1ccccc1,1.6% (inactive)
7,C=CC1=C(C(=O)O)N2C(=O)[C@@H](NC(=O)/C(=N/OCC(=O)O)c3csc(N)n3)[C@H]2SC1,22.2% (active)
8,O=C(OC12CCCN(C1)/C(=C/c1ccccc1)C2)c1ccco1 (stereo not drawn),6.33% (inactive)
9,CN(CCc1ccccc1)C(=O)Cn1nc(-c2ccccc2)ccc1=O,1.49% (inactive)
10,COC(=O)[C@]12C[C@H](CC(=O)NCc3cccc4ccccc34)C(=O)N(CCc3ccc(OC)c(OC)c3)C1=C[C@H](C1CCCC1)O[C@@H]2C,4.89% (inactive)
11,C[C@@H]1CN([C@H](C)CO)C(=O)CCCn2nncc2CO[C@@H]1CN(C)C(=O)OCc1ccccc1,5.09% (inactive)
12,Cc1ccc(-c2nnc(SCC(=O)Nc3ccc(Oc4ccccc4)cc3)n2Cc2ccco2)cc1,-3.01% (inactive)
13,CC(=O)Cn1cnc2c(cnn2-c2ccccc2)c1=O,0.74% (inactive)
14,Cc1ccc(-n2c(SCC(=O)Nc3ccc(S(=O)(=O)Nc4nccs4)cc3)nnc2-c2ccccn2)cc1,-1.19% (inactive)
15,CCCCn1c(CN2CCN(CCO)CC2)nc2ccccc21,0.96% (inactive)
16,Cc1ccc(CCN2CC(C(=O)NCCc3ccccc3)CC2=O)cc1 (stereo not drawn),7.32% (inactive)
17,CSc1ccc(C#N)cc1NC(=O)c1ccc(Cl)cc1,-1.63% (inactive)
18,COc1ccc(-c2ccc(CNCCCN3CCOCC3)o2)cc1Cl,1.38% (inactive)
19,CC1(C)CC(=O)C=C(NCCN2CCNCC2)C1,10.7% (active)
20,O=C(Nc1ccc(Br)cc1)C1CCC(=O)N1Cc1ccccc1Cl (stereo not drawn),9.91% (active)
21,CCOC(=O)N1CCC(NC(=O)Cc2cn(C)c3ccccc23)CC1,2.53% (inactive)
22,CCC(NC(=O)C1C2C=CC3(CN(Cc4ccccc4)C(=O)C13)O2)c1ccccc1 (stereo not drawn),-2% (inactive)
23,O=C(C(c1ccccc1)c1ccccc1)N1CCN(CC(O)COc2ccccc2)CC1 (stereo not drawn),9.59% (active)
24,C=CCN1C(=O)[C@@H](CC(=O)NCCCCc2ccccc2)[C@]2(C(=O)OCC)CCCCC/C=C/12,-0.06% (inactive)
25,C[C@@H]1CN([C@@H](C)CO)C(=O)c2cccc(NC(=O)Nc3cccc4ccccc34)c2O[C@H]1CN(C)S(=O)(=O)c1ccccc1F,-11.6% (inactive)
26,Cc1cc(=O)[nH]c(SCC(=O)Nc2ccc(Cl)cc2C)n1,3.72% (inactive)
